Data: PubChem BioAssay (EPA / NIEHS)
Activity calls are given as the source filed them. The calls were made as follows: active = hit-call score of the fitted dose curve at least 0.9, where 1 is the maximum; inactive = score below 0.9.

Tests used:
[1] = read-out: Fatty acid synthase (Homo sapiens) (UniProt P49327); assay: LTEA_HepaRG_FASN: Life Technologies and Expression Analysis (LTEA) Assay for Fatty Acid Synthase (FASN) using HepaRG (AID 2283448); conditions: mRNA level, 48 h; actives raise or lower the signal
Procedure, shortened: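 FASN transcript measured by TaqMan qRT-PCR, normalised to three housekeeping genes, after 48 h chemical exposure of HepaRG cells. Eight-point half-log series from 100 uM in 0.5% DMSO, duplicates; gain or loss fitted against vehicle.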

[2] = read-out: Cyclin D2 (CCND2), CCND2 (gene 894); assay: LTEA_HepaRG_CCND2: Life Technologies and Expression Analysis (LTEA) Assay for Cyclin D2 (CCND2) using HepaRG (AID 2283449); conditions: mRNA level, 48 h; actives raise or lower the signal;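 also: CCND2 transcript measured by TaqMan qRT-PCR and normalised to three housekeeping genes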
Procedure, shortened: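 HepaRG, 48 h dosing, 8-pt half-log curve from 100 uM, 0.5% DMSO; duplicate wells. Readout: CCND2 transcript by microfluidic qRT-PCR, housekeeping-normalised; bidirectional fit vs DMSO baseline.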

[3] = read-out: Cyclin Dependent Kinase Inhibitor 1A (CDKN1A), CDKN1A (gene 1026); assay: LTEA_HepaRG_CDKN1A: Life Technologies and Expression Analysis (LTEA) Assay for Cyclin Dependent Kinase Inhibitor 1A (CDKN1A) using HepaRG (AID 2283450); conditions: mRNA level, 48 h; actives raise or lower the signal
Procedure, shortened: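 Differentiated human HepaRG cells, pre-cultured 48 h, were exposed in duplicate for 48 h in serum-free induction medium to eight half-log concentrations up to 100 uM (0.5% DMSO). CDKN1A mRNA was measured by qRT-PCR, normalized to ACTB/GAPDH/POLR2A, bidirectionally fitted versus DMSO.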

[4] = read-out: Cyclin D1 (CCND1), CCND1 (gene 595); assay: LTEA_HepaRG_CCND1: Life Technologies and Expression Analysis (LTEA) Assay for Cyclin D1 (CCND1) using HepaRG (AID 2283451); conditions: mRNA level, 48 h; actives raise or lower the signal;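 as to AC50: TaqMan qRT-PCR transcript level normalised to ACTB GAPDH and POLR2A housekeeping genes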
Procedure, shortened: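 Differentiated human HepaRG cells in serum-free induction medium were exposed 48 h to eight half-log concentrations up to 100 uM in 0.5% DMSO; mRNA quantified by TaqMan qRT-PCR, normalized to ACTB, GAPDH, POLR2A, fitted bidirectionally versus DMSO.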

[5] = read-out: flavin-containing dimethylaniline monooxygenases 3 (FMO3), FMO3 (gene 2328); assay: LTEA_HepaRG_FMO3: Life Technologies and Expression Analysis (LTEA) Assay for flavin-containing dimethylaniline monooxygenases 3 (FMO3) using HepaRG (AID 2283453); conditions: mRNA level, 48 h; actives raise or lower the signal
Procedure, shortened: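 FMO3 transcript quantified by TaqMan qRT-PCR against three housekeeping genes after 48 h chemical exposure of HepaRG cells. Eight-point half-log series, top 100 uM, 0.5% DMSO vehicle; phenobarbital 1mM induction control; up- or down-regulation fitted.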

[6] = read-out: Cytochrome P450 (CYP1A1), CYP1A1 (gene 1543); assay: LTEA_HepaRG_CYP1A1: Life Technologies and Expression Analysis (LTEA) Assay for Cytochrome P450 (CYP1A1) using HepaRG (AID 2283454); conditions: mRNA level, 48 h; actives raise or lower the signal
Procedure, shortened: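 Differentiated HepaRG cells in serum-free induction medium were exposed in duplicate for 48 h to eight half-log concentrations up to 100 uM in 0.5% DMSO. CYP1A1 mRNA was quantified by TaqMan qRT-PCR, normalized to ACTB, GAPDH and POLR2A.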

[7] = read-out: CFLAR gene, CFLAR (gene 8837); assay: LTEA_HepaRG_CFLAR: Life Technologies and Expression Analysis (LTEA) Assay for CFLAR gene using HepaRG (AID 2283455); conditions: mRNA level, 48 h; actives raise or lower the signal
Procedure, shortened: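 qRT-PCR read-out (Fluidigm/TaqMan) of CFLAR mRNA, normalized to three housekeeping genes, in differentiated human HepaRG cells after 48 h chemical exposure; 8-point half-log series from 100 uM in 0.5% DMSO; bidirectional curve fitting versus DMSO.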

[8] = read-out: Forkhead box O1 (FOXO1), FOXO1 (gene 2308); assay: LTEA_HepaRG_FOXO1: Life Technologies and Expression Analysis (LTEA) Assay for Forkhead box O1 (FOXO1) using HepaRG (AID 2283456); conditions: mRNA level, 48 h; actives raise or lower the signal
Procedure, shortened: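 HepaRG, 48 h exposure, 8-pt half-log series from 100 uM in 0.5% DMSO, duplicates; Fluidigm qRT-PCR mRNA, housekeeping-normalised; bidirectional fit vs DMSO baseline.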

[9] = read-out: growth arrest and DNA damage 45 (GADD45A), GADD45A (gene 1647); assay: LTEA_HepaRG_GADD45A: Life Technologies and Expression Analysis (LTEA) Assay for growth arrest and DNA damage 45 (GADD45A) using HepaRG (AID 2283458); conditions: mRNA level, 48 h; actives raise or lower the signal
Procedure, shortened: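 GADD45A expression was measured by TaqMan qRT-PCR against three housekeeping genes (ACTB, GAPDH, POLR2A) after 48 h treatment of HepaRG cells. Eight-point half-log series up to 100 uM in 0.5% DMSO, run in duplicate.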

[10] = CEETOX_H295R_TESTO: CeeTox H295R High-throughput Steroidogenesis Assay for Testosterone (TESTO) (AID 2283457); conditions: actives raise or lower the signal;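 as to AC50: cells exposed to chemicals for 48 h before medium collection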
Method: CEETOX_H295R is a cell-based, multiplexed-readout assay that uses H295R, a human adrenal gland cell line, with measurements taken at 48 hours after chemical dosing in a 96-well plate.CEETOX_H295R_TESTO is one of 23 assay component(s) measured or calculated from the CEETOX_H295R assay. It is designed to make measurements of hormone induction, a form of inducible reporter, as detected with […] by HPLC-MS-MS technology.Data from the assay component CEETOX_H295R_TESTO was analyzed into 1 assay endpoint. This assay endpoint, CEETOX_H295R_TESTO, was analyzed with bidirectional fitting relative to DMSO as the negative control and baseline of activity. Using a type of inducible reporter, gain or loss-of-signal activity using HPLC-MS-MS was used to understand synthesis of Testosterone in H295R cell line at 48hr of chemical exposure. To generalize the intended target to other relatable targets, this assay endpoint is annotated to the steroid hormone intended target family, where the subfamily is androgens.
Cell culture and media preparation procedures were conducted in accordance with OECD Test No. 456 guidelines, with minor modifications. H295R cells (ATCC CRL-2128) were expanded for 5 passages and frozen in batches in liquid nitrogen. Prior to the steroidogenesis assay, H295R cells were thawed and passed at least 4 times. The maximum passage was 10. […] For steroid quantification, media samples were shipped to OpAns, LLC (Durham, NC) on dry ice, and samples were thawed to room temperature prior to liquid-liquid extraction. […] Steroid hormones were separated by HPLC, eluted using a reverse phase C18 gradient with electrospray positive ionization, followed by quantification by tandem mass spectrometry (MS/MS). Data were acquired on a MassHunter Workstation Acquisition version B03.01 (Agilent Technologies, Inc.) and processed using MassHunter Quantitative Analysis for QQQ. Accuracy was determined for each hormone analyte from 3 standards to determine upper and lower limits of quantification (ULOQ and LLOQ, respectively) using a 7-point standard curve. Precision and accuracy of the extraction and quantification methods were calculated as the percent relative standard deviation (%RSD) of the spiked standards and percent spiked standard recovered, respectively. […] Test medium was removed following chemical exposure, and cell viability was evaluated in the same wells by MTT. […] Absorbance was read at 570 and 650nm using a Packard Fusion microplate reader. Background correction of absorbance units was used to determine percent change relative to controls. […] When a test chemical reduced cell viability to 20% - 70%, the test chemical was diluted 10-fold and re-evaluated, but if cell viability was <20%, then the test chemical was diluted 100-fold and re-evaluated. […]

Measured: AC50

Chain of Fatty acid synthase (Homo sapiens) (P49327 whole entry, looked up): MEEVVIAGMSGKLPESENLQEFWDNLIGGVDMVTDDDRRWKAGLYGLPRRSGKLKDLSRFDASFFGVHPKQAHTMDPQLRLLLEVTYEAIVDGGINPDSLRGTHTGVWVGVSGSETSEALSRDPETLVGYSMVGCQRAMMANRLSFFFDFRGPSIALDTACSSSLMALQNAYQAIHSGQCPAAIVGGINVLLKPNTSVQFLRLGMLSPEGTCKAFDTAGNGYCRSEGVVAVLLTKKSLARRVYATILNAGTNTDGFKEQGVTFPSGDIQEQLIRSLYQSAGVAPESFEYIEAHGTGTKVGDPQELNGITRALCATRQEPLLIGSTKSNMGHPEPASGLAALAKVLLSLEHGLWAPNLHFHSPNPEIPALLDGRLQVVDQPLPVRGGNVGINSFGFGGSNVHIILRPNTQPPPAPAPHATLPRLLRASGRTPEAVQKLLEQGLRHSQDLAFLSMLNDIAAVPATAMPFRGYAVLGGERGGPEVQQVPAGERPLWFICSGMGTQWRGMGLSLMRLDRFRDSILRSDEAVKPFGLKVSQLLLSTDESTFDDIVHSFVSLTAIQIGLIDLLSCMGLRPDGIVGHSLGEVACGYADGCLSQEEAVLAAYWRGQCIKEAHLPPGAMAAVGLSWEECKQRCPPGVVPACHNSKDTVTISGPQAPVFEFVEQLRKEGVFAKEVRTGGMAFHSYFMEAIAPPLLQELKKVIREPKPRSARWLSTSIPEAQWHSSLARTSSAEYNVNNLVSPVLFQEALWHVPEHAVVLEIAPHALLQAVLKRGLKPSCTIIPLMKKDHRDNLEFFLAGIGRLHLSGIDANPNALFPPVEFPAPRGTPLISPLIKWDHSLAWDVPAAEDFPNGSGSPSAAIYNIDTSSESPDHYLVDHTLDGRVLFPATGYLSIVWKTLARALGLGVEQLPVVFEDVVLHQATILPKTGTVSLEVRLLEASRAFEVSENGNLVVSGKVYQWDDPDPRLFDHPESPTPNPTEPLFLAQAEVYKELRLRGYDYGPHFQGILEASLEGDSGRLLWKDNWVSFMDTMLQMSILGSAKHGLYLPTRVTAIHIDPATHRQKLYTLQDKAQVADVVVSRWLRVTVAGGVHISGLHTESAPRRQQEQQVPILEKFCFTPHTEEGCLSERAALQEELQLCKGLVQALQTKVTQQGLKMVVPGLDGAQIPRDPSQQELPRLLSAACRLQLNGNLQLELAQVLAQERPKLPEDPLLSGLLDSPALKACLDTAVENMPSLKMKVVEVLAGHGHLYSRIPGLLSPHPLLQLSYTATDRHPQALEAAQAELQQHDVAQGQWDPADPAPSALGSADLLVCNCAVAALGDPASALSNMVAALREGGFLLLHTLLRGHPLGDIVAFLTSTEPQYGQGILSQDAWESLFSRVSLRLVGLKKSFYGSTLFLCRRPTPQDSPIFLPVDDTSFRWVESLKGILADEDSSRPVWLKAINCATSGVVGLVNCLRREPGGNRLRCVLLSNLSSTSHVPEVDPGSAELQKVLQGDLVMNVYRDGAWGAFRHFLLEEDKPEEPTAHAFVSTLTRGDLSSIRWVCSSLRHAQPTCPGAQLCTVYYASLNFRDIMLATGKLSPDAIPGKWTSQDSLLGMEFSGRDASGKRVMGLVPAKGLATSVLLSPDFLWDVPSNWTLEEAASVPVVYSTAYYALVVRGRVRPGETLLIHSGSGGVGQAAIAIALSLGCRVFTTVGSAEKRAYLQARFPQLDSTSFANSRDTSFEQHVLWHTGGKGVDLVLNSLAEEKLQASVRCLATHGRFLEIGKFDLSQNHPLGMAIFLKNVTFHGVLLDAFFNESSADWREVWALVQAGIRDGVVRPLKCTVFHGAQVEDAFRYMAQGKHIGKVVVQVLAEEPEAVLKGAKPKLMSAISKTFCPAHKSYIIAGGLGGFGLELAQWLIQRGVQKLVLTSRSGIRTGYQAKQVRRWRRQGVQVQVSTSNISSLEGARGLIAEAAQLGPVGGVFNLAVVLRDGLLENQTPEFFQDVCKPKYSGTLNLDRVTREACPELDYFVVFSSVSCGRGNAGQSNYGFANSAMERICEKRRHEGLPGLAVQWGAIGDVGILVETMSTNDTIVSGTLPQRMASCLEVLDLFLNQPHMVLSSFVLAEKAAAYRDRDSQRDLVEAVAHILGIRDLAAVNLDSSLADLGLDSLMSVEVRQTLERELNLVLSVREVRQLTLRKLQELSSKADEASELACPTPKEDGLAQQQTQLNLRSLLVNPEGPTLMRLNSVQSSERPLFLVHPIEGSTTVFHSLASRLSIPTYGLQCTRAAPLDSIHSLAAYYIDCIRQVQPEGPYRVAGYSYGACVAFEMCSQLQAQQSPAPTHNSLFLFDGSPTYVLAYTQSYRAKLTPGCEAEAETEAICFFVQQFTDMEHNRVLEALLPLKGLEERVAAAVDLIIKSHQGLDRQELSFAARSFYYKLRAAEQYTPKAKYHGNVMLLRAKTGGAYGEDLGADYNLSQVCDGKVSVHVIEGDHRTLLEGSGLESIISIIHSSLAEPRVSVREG

CC(C)O.CC(C)O.OCCN(CCO)CCO.OCCN(CCO)CCO.[Ti]
not listed: [10]
inactive: all other assays above

Oc1c(Cl)cc(Cl)cc1Cl
not listed: [6] | [10]
inactive: all other assays above

CC(C)(C)c1ccccc1O
active: [6] 50 µM
not listed: [10]
inactive: all other assays above

Oc1cc(Cl)c(Cl)cc1Cl
active: [6] 80.5 µM
not listed: [10]
inactive: all other assays above

Cc1cc(C)cc(C)c1
not listed: [10]
inactive: all other assays above

CCCCCCCCCCCCc1cccc(S(=O)(=O)O)c1
active: [4] 45 µM | [6] 51.6 µM | [8] 16.1 µM
not listed: [2] | [10]
inactive: all other assays above

OC(Cc1ccccc1Cl)(Cn1[nH]cnc1=S)C1(Cl)CC1 (stereo not drawn)
inactive: [10]

Cc1cc(C(C)(C)c2ccc(O)c(C)c2)ccc1O
active: [10] 5 µM

OCCN(CCO)CCO
active: [6] 73.2 µM
not listed: [10]
inactive: all other assays above
